Screens (PubChem)
CHO-K1 Ca ag = counter-screen for M1 agonists: effect in parental CHO-K1 cells; Fluo-8 calcium fluorescence; scaled to maximal ATP response, vehicle zero; activation, % at 3 µM; hit rate 0.48% among 360,000; in the data active = activation above about 15%;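 note: untransfected CHO-K1 host cells lacking M1 receptor as counterscreen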
M4 PAM = human M4 muscarinic receptor positive allosteric modulators, primary screen, CHO-K1 cells, Fluo-8 calcium fluorescence. activation, % at 3 µM. hit rate 0.4% among 360,000. CHO-K1 hM4/Gqi5, ACh EC20; 0% = ACh EC20, 100% = maximal ACh;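 active = activation above its plate's cutoff, the mean activation of sample wells plus 3 SD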
Target sequence (P08173 whole entry, looked up): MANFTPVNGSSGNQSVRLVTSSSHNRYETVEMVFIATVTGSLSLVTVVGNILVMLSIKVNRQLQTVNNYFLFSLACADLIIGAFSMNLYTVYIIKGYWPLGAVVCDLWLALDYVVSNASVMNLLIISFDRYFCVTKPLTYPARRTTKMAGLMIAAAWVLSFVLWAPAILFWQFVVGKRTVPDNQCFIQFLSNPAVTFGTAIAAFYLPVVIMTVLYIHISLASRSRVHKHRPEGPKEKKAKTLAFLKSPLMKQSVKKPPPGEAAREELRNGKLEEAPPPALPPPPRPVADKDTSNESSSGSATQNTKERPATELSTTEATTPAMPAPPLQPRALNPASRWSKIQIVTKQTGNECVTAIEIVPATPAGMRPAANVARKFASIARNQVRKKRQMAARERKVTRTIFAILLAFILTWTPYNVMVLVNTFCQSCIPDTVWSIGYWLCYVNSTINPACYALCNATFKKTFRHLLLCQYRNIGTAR
CHO-K1 Ca antag = M1 antagonist counterscreen hit in parental CHO-K1 cells | AID 602250 | hit rate 0.6% among 360,000 | inhibition, % at 3 µM | ATP-induced calcium, Fluo-8 fluorescence;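 active = inhibition above a per-plate cutoff, the plate's mean sample inhibition plus 3 SD, cut at about 24% in these data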;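 note: 0% = DMSO plus EC80 ATP and 100% = DMSO alone without ATP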
M4 antag = human M4 muscarinic receptor antagonists, primary screen, CHO cells, Fluo-8 calcium fluorescence; inhibition, % at 3 µM; hit rate 0.73% among 360,000; CHO-hM4 cells, ACh EC80;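 active = inhibition above its plate's cutoff, the mean inhibition of sample wells plus 3 SD, cut at about 27% in these data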;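 note: 0% = acetylcholine EC80 with DMSO and 100% = DMSO without agonist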
CHRM4 agonist = human M4 muscarinic receptor agonists, primary screen, CHO-K1 cells, Fluo-8 calcium fluorescence | CHO-K1 hM4/Gqi5; vehicle 0%, full acetylcholine response 100% | activation, % at 3 µM | hit rate 0.14% among 360,000 | AID 624127, 2012;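 active = activation above the run mean over all test wells plus 3 SD, cut at about 32% in these data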;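 note: peak over basal fluorescence ratio per well then scaled between controls; 0% = DMSO wells and 100% = acetylcholine at EC100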
M1 PAM parental = nonselective calcium activators in parental CHO-K1 cells, primary screen, counter-screen for M1 PAM project, cell-based, Fluo-8 calcium fluorescence, full deck, 1536-well; ATP EC20; 0% at ATP EC20, 100% at ATP max; activation, % at 3 µM; hit rate 0.02% among 360,000;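 active = activation above the run cutoff, the mean activation of all test compounds plus 3 SD, cut at about 40% in these data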;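 note: peak over basal fluorescence ratio in a 140 s read after ATP addition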
An asterisk follows results filed as active. In the library only some 2% were active in any assay of this set; here they are far more common.

SMILES	CHO-K1 Ca ag	M4 PAM	CHO-K1 Ca antag	M4 antag	CHRM4 agonist	M1 PAM parental
OC(Cc1cccc(Br)c1)c1ncc(-c2ccccc2C(F)(F)F)[nH]1 (centres undefined)	1	-1	-17	-1	5	14
CC(C)(C)c1cc(CCC(=O)NNC(=S)NC(=O)c2ccccc2)cc(C(C)(C)C)c1O	56*	-10	30*	4	37*	-6
COc1ccccc1OCCCC(=O)Nc1nccs1	2	-4	-16	0	1	12
CC(NC(=O)CCCc1c[nH]c2ccccc12)c1ccc(F)cc1 (centres undefined)	3	0	-18	-12	3	20
CCOC1=C2[C@@H](CN(S(=O)(=O)c3ccccc3C)[C@H]2c2ccc(Cl)cc2)[C@H]2C(=O)NC(=O)[C@H]2C1	1	-14	5	43*	2	15
